Results reported in paper PMC7862700, “An all-to-all approach to the identification of sequence-specific readers for epigenetic DNA modifications on cytosine”.

How the values were obtained:
Test in all cases: DAPPL (digital affinity profiling via proximity ligation, sequencing); 10 mM Tris-HCl pH 7.5, 50 mM NaCl, 1 mM DTT, 4% glycerol, room temperature, 30 min; GST-TFs on glutathione beads, 16-mer random dsDNA library, 0.1% formaldehyde crosslink after washing; high values mean tight binding
FLI1 = molecular target: T1, FLI1 (Homo sapiens, UniProt Q01543 1-452); conditions: protein: recombinant; tags: N-terminal GST; dsDNA, one strand shown
T1 sequence: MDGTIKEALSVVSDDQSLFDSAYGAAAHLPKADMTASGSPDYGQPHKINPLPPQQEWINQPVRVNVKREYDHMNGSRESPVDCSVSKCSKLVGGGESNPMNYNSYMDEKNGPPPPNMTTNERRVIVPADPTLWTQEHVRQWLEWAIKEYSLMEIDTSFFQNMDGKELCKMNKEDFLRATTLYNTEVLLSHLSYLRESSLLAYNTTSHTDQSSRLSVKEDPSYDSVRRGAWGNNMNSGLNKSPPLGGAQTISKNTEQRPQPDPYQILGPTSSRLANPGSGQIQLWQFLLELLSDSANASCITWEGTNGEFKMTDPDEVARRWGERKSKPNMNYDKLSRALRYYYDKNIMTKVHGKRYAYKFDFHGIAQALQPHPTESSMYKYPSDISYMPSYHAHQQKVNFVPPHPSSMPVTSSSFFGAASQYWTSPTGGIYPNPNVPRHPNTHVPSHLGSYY
Procedure, shortened: (§1)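 Human transcription factors were made in yeast as GST fusions, captured on glutathione beads and barcoded with DNA. With a tag-only sample included, the pool was incubated with 200 nmole of a random double-stranded 16-mer DNA library in Tris/NaCl/DTT/glycerol buffer at room temperature for 30 min, then crosslinked with 0.1% formaldehyde after washing, ligated by proximity, amplified and sequenced. For binding signal, each hexamer's read frequency for a factor is divided by its frequency for the tag-only sample.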

ELK1 = molecular target: T2, ELK1 (Homo sapiens, UniProt P19419 1-428); conditions: protein: recombinant; tags: N-terminal GST; dsDNA, one strand shown
T2 sequence: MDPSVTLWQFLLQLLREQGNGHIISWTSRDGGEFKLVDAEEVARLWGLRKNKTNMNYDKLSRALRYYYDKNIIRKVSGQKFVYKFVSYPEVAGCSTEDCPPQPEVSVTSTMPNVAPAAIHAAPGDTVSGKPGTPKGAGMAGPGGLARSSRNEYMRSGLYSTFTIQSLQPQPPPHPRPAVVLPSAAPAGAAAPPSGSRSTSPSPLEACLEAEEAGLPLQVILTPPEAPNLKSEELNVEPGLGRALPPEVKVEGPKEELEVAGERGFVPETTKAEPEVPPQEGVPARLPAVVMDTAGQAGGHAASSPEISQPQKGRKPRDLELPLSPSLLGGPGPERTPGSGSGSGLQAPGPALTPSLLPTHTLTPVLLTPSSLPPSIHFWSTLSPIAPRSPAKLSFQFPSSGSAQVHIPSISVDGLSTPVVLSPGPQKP
Procedure, shortened: as §1

GABPA = molecular target: T3, GABPA (Homo sapiens, UniProt Q06546 1-454); conditions: protein: recombinant; tags: N-terminal GST; dsDNA, one strand shown
T3 sequence: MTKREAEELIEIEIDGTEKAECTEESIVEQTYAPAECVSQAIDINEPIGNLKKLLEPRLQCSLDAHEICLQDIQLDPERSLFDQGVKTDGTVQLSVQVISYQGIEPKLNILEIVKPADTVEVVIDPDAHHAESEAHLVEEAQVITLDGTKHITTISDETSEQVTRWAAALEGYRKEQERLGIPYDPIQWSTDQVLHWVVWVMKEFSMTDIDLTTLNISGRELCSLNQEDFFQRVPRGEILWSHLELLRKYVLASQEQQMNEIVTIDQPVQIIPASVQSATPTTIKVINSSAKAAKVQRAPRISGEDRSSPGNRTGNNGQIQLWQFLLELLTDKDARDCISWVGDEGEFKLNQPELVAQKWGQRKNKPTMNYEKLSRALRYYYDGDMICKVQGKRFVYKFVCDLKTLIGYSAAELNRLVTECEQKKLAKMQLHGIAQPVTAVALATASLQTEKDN
Procedure, shortened: as §1

ERG = molecular target: T4, ERG (Homo sapiens, UniProt P11308 1-479); conditions: protein: recombinant; tags: N-terminal GST; dsDNA, one strand shown
T4 sequence: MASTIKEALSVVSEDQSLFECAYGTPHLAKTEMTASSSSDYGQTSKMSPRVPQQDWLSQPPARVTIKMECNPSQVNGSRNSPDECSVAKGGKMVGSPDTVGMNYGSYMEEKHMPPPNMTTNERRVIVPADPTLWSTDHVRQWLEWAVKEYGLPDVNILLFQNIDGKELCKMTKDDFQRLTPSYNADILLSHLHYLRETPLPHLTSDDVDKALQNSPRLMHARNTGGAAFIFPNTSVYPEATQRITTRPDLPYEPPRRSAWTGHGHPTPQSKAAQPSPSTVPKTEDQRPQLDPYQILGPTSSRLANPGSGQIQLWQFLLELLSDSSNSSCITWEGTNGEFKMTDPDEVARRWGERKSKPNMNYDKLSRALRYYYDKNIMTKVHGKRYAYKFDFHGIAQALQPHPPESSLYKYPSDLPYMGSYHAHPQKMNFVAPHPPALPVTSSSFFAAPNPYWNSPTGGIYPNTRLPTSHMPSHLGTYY
Procedure, shortened: as §1

ELF1 = ELF1 (Homo sapiens, UniProt P32519 1-619); conditions: protein: recombinant; tags: N-terminal GST; dsDNA, one strand shown
Procedure, shortened: as §1

EHF = molecular target: T5, EHF (Homo sapiens, UniProt Q9NZC4 1-300); conditions: protein: recombinant; tags: N-terminal GST; dsDNA, one strand shown
T5 sequence: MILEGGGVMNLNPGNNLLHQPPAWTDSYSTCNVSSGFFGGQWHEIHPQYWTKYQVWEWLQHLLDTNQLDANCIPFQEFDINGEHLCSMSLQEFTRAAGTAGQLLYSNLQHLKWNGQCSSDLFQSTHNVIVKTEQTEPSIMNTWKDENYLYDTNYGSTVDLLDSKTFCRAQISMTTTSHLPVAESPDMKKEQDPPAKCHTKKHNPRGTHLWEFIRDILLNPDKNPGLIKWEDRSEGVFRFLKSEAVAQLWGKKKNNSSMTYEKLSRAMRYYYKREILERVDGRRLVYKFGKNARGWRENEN
Procedure, shortened: as §1

SPI1 = SPI1 (Homo sapiens, UniProt P17947 1-270); conditions: protein: recombinant; tags: N-terminal GST; dsDNA, one strand shown
Procedure, shortened: as §1

SPIB = SPIB (Homo sapiens, UniProt Q01892 1-262); conditions: protein: recombinant; tags: N-terminal GST; dsDNA, one strand shown
Procedure, shortened: as §1

ELK3 = molecular target: T6, ELK3 (Homo sapiens, UniProt P41970 1-407); conditions: protein: recombinant; tags: N-terminal GST; dsDNA, one strand shown
T6 sequence: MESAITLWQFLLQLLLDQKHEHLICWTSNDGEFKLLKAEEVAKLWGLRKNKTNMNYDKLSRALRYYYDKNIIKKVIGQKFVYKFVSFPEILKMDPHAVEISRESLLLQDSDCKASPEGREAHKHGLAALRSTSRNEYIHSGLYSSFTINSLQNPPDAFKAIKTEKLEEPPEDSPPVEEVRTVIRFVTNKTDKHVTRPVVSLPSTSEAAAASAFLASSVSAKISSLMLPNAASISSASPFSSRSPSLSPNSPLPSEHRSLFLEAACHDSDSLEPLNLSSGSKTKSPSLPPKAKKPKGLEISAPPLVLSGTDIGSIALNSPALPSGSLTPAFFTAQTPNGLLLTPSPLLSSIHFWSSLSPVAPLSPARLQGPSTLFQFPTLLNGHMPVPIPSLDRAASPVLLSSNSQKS
Procedure, shortened: as §1

FEV = molecular target: T7, FEV (Homo sapiens, UniProt Q99581 1-238); conditions: protein: recombinant; tags: N-terminal GST; dsDNA, one strand shown
T7 sequence: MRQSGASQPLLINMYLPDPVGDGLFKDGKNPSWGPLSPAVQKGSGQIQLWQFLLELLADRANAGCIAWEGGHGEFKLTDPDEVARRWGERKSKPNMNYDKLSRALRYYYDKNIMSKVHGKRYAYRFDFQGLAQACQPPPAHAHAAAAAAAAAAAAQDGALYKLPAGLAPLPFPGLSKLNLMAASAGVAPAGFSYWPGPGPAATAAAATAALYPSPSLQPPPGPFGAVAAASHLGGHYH
Procedure, shortened: as §1

ETV5 = ETV5 (Homo sapiens, UniProt P41161 1-510); conditions: protein: recombinant; tags: N-terminal GST; dsDNA, one strand shown
Procedure, shortened: as §1

HSF1 = HSF1 (Homo sapiens, UniProt Q00613 1-529); conditions: protein: recombinant; tags: N-terminal GST; chain copies: 3; dsDNA, one strand shown
Procedure, shortened: as §1

SPIC = molecular target: T8, SPIC (Homo sapiens, UniProt Q8N5J4 1-248); conditions: protein: recombinant; tags: N-terminal GST; dsDNA, one strand shown
T8 sequence: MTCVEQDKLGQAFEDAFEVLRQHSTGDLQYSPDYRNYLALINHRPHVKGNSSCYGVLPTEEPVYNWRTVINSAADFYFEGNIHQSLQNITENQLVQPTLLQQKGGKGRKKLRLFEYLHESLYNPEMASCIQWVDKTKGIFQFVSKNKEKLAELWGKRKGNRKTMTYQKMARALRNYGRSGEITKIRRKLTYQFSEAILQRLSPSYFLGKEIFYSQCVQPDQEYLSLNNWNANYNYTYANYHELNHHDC
Procedure, shortened: as §1

ELF4 = ELF4 (Homo sapiens, UniProt Q99607 1-663); conditions: protein: recombinant; tags: N-terminal GST; dsDNA, one strand shown
Procedure, shortened: as §1

ELK4 = molecular target: T9, ELK4 (Homo sapiens, UniProt P28324-2 1-405); conditions: protein: recombinant; tags: N-terminal GST; dsDNA, one strand shown
T9 sequence: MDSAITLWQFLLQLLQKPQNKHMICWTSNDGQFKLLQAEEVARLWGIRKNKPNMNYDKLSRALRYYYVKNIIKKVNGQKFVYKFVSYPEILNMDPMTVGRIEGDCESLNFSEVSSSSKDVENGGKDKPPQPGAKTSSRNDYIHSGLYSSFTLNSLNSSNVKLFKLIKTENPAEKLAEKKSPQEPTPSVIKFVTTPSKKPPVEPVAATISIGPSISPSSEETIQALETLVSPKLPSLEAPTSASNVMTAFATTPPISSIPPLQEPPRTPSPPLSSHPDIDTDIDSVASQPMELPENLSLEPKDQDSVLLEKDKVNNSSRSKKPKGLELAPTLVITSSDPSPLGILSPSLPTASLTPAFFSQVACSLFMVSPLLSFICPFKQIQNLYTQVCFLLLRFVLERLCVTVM
Procedure, shortened: as §1

ETV2 = molecular target: T10, ETV2 (Homo sapiens, UniProt O00321 1-342); conditions: protein: recombinant; tags: N-terminal GST; dsDNA, one strand shown
T10 sequence: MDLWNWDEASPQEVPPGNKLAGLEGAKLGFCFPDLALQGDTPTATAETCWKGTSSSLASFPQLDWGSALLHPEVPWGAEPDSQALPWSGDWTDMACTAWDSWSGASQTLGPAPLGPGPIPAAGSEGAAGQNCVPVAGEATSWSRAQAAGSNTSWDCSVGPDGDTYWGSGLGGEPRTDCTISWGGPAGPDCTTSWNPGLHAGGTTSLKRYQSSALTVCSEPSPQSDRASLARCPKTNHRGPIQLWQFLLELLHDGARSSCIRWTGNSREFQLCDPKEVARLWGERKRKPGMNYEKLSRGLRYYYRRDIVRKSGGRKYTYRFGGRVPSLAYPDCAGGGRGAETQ
Procedure, shortened: as §1

ELF3 = molecular target: T11, ELF3 (Homo sapiens, UniProt P78545 1-371); conditions: protein: recombinant; tags: N-terminal GST; dsDNA, one strand shown
T11 sequence: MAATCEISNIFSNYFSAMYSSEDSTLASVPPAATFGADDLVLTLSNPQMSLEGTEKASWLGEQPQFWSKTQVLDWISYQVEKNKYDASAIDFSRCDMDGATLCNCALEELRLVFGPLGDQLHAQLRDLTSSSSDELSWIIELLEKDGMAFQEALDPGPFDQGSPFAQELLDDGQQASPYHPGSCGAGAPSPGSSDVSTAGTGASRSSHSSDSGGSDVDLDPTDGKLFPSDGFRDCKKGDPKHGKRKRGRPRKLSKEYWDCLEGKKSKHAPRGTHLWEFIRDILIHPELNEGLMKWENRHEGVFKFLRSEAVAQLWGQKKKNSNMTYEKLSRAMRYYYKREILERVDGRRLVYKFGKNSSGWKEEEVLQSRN
Procedure, shortened: as §1

CRX = CRX (Homo sapiens, UniProt O43186 1-299); conditions: protein: recombinant; tags: N-terminal GST; dsDNA, one strand shown
Procedure, shortened: as §1

ETV1 = ETV1 (Homo sapiens, UniProt P50549 1-477); conditions: protein: recombinant; tags: N-terminal GST; dsDNA, one strand shown
Procedure, shortened: as §1

Sequence of ELF1 (P32519 whole entry): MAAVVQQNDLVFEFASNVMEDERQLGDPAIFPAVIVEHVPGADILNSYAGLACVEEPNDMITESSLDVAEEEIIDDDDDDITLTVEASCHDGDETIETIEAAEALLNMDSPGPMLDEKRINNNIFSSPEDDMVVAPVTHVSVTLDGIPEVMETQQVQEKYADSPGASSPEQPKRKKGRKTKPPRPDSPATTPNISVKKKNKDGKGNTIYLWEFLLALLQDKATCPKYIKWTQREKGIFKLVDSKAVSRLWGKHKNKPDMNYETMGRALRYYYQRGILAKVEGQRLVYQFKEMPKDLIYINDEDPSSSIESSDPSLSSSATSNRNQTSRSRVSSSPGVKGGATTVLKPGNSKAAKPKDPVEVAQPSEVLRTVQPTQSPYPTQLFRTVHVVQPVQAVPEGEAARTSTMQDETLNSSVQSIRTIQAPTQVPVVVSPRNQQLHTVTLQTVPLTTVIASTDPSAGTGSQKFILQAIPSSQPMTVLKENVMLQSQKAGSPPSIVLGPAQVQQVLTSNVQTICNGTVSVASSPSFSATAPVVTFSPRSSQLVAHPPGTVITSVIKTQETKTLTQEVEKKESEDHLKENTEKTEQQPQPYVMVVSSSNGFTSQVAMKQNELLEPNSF
Sequence of CRX (O43186 whole entry): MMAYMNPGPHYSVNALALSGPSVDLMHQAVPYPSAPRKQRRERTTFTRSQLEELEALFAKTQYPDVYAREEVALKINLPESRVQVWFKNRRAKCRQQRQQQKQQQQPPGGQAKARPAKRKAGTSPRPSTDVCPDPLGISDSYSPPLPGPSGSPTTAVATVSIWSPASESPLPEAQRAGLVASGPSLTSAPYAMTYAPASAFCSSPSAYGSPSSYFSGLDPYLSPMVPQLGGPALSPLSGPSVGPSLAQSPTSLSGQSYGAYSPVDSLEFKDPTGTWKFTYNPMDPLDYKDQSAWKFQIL
Sequence of ETV5 (P41161 whole entry): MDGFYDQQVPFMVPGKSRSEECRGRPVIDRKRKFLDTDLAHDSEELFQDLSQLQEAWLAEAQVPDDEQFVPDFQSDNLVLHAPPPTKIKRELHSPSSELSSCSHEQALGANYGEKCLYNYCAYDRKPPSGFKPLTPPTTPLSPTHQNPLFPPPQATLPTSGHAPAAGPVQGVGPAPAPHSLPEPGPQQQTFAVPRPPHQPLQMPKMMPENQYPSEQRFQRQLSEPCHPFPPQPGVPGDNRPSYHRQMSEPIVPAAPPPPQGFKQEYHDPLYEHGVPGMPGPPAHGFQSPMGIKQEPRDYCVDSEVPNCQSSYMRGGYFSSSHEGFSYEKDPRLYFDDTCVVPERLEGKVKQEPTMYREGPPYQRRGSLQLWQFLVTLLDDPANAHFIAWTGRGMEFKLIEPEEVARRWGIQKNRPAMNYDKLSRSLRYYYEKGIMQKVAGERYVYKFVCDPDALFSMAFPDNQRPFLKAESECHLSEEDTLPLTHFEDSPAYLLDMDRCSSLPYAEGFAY
Sequence of SPIB (Q01892 whole entry): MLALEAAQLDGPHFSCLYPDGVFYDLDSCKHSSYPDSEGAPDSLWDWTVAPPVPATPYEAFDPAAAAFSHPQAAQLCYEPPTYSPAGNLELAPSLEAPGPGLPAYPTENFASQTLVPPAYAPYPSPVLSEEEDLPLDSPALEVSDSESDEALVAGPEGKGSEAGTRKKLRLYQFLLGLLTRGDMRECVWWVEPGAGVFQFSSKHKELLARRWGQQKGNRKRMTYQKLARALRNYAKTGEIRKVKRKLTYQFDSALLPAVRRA
Sequence of HSF1 (Q00613 whole entry): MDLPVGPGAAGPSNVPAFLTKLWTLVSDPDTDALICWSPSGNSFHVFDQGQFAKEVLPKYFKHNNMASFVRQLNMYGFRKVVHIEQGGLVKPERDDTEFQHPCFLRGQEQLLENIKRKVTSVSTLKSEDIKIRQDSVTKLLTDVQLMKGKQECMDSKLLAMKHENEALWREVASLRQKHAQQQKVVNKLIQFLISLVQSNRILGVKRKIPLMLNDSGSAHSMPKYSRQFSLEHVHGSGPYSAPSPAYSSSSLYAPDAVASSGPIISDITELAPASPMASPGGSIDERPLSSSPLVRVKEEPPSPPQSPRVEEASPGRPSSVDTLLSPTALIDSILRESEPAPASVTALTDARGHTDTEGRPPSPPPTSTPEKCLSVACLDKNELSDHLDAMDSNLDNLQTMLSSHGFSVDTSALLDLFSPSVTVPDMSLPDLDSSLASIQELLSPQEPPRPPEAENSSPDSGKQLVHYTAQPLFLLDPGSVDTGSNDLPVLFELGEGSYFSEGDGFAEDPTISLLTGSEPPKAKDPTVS
Sequence of ELF4 (Q99607 whole entry): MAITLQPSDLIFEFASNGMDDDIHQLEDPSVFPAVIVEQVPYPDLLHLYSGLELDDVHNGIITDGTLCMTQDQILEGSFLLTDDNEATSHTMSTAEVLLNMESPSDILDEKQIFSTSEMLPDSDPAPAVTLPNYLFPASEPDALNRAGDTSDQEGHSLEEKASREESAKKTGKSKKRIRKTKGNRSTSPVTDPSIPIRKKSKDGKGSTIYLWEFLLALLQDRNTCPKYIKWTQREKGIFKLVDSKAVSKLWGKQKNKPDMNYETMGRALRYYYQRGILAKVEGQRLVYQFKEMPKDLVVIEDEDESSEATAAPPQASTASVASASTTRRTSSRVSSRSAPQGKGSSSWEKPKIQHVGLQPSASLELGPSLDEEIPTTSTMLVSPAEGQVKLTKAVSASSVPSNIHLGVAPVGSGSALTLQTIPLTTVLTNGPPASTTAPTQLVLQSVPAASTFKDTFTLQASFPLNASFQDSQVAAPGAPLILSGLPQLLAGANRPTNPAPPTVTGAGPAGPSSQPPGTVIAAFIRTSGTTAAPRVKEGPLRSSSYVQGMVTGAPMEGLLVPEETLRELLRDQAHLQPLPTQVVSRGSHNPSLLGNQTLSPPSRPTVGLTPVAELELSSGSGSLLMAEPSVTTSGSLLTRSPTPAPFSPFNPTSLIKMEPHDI
Sequence of ETV1 (P50549 whole entry): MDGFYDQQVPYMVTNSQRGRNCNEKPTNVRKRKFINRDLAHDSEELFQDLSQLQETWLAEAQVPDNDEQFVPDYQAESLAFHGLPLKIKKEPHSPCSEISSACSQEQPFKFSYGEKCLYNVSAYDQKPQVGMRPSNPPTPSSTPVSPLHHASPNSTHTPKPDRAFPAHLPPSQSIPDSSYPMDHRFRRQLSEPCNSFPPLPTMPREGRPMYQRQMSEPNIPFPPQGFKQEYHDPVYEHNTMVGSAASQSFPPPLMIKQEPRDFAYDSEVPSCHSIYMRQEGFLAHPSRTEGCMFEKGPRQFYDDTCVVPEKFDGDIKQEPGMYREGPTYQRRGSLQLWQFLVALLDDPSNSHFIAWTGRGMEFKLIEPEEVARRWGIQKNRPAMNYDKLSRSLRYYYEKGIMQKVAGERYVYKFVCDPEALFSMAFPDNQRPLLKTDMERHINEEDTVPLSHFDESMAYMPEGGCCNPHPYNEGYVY

With TGTCTT the binding signal (FLI1) was 1.29 fold enrichment (6-mer frequency, TF over GST control), the binding signal (ELK1) was 1.2 fold enrichment (6-mer frequency, TF over GST control) and the binding signal (GABPA) was 1.38 fold enrichment (6-mer frequency, TF over GST control). For the same sequence, the binding signal (ERG) was 1.34 fold enrichment (6-mer frequency, TF over GST control), the binding signal (ELF1) was 1.35 fold enrichment (6-mer frequency, TF over GST control) and the binding signal (EHF) was 1.31 fold enrichment (6-mer frequency, TF over GST control). The binding signal (SPI1) was 1.2 fold enrichment (6-mer frequency, TF over GST control), the binding signal (SPIB) was 1.26 fold enrichment (6-mer frequency, TF over GST control) and the binding signal (ELK3) was 1.38 fold enrichment (6-mer frequency, TF over GST control). For the same sequence, the binding signal (FEV) was 1.27 fold enrichment (6-mer frequency, TF over GST control), the binding signal (ETV5) was 1.24 fold enrichment (6-mer frequency, TF over GST control) and the binding signal (HSF1) was 1.13 fold enrichment (6-mer frequency, TF over GST control). For the same sequence, the binding signal (SPIC) was 1.39 fold enrichment (6-mer frequency, TF over GST control), the binding signal (ELF4) was 1.19 fold enrichment (6-mer frequency, TF over GST control) and the binding signal (ELK4) was 1.17 fold enrichment (6-mer frequency, TF over GST control). For the same sequence, the binding signal (ETV2) was 1.18 fold enrichment (6-mer frequency, TF over GST control), the binding signal (ELF3) was 1.25 fold enrichment (6-mer frequency, TF over GST control) and the binding signal (CRX) was 1.3 fold enrichment (6-mer frequency, TF over GST control). The binding signal (ETV1) was 1.24 fold enrichment (6-mer frequency, TF over GST control).
